Inconclusive results are not listed. Calls of active or inactive are those of the source. Calls follow the shape of the dose curve; as a rule, active = well fitted curve in the direction sought with a large enough effect in the repeat runs; inconclusive = weak or mixed curves; inactive = no such curve, though single readings can be large; an effect the other way counts as inactive or inconclusive.
Columns and labels:
[1] = qHTS RealTime-Glo MT Cell Viability Assay in HEK293 cells - 16 hour (AID 1224872); settings: RealTime-Glo luminescence; series mostly up to 76.8 µM; also: top concentration of the series differs between compounds; nearly all actives have a fitted effect of over 50% in size
Outline: (§1)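 Viability tracked continuously by luminescence as live cells reduce a prosubstrate for NanoLuc; HEK293 cells preincubated 5 h, compound-treated at 37 C, and read at 0, 8, 16, 24, 32 and 40 h.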

[2] = qHTS RealTime-Glo MT Cell Viability Assay in HepG2 cells - 8 hour (AID 1224873); settings: RealTime-Glo luminescence; series mostly up to 76.8 µM; also: nearly all actives have a fitted effect of over 55% in size
Outline: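 HepG2 cells (600/well) mixed with RealTime-Glo MT reagent, settled 5 h at 37 C/5% CO2 before compound addition. Nonlytic NanoLuc luminescence from viable-cell prosubstrate reduction read repeatedly during 40 h treatment at 37 C.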

[3] = qHTS RealTime-Glo MT Cell Viability Assay in HEK293 cells - 40 hour (AID 1224874); settings: RealTime-Glo luminescence; max response: active compounds read low; also: nearly all actives have a fitted effect of over 50% in size; also: potency is read from the fitted curve at half-maximal effect
Outline: (§2)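 Cells were seeded together with NanoLuc luciferase and a prosubstrate that viable cells reduce to a luciferase substrate. After a 5 h incubation at 37 C/5% CO2, compounds were added and luminescence was measured repeatedly during 40 h of treatment.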

[4] = qHTS RealTime-Glo MT Cell Viability Assay in HepG2 cells - 32 hour (AID 1224877); settings: RealTime-Glo luminescence; series mostly up to 76.8 µM; also: nearly all actives have a fitted effect of over 55% in size
Outline: (§3)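 Viability was tracked continuously by NanoLuc luminescence from prosubstrate reduced by living HepG2 cells, at successive time points over 40 h of compound exposure. Cells with reagent were preincubated 5 h at 37 °C before compound addition.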

[5] = qHTS RealTime-Glo MT Cell Viability Assay in HEK293 cells - 0 hour (AID 1224880); settings: RealTime-Glo luminescence; series mostly up to 76.8 µM; also: top concentration of the series differs between compounds; nearly all actives have a fitted effect of over 45% in size
Outline: as §2

[6] = A CellTox Green Cytotoxicity Assay to monitor cytotoxicity in HepG2 cells - 0 hour (AID 1224882); settings: CellTox Green fluorescence; series mostly up to 76.8 µM; also: nearly all actives have a fitted effect of over 35% in size
Outline: (§4)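 Read-out is fluorescence of a cyanine dye excluded from live cells that stains DNA of dead HepG2 cells, with signal proportional to cytotoxicity. Plates were read at 0, 8, 16, 24, 32 and 40 h after compound addition.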

[7] = A CellTox Green Cytotoxicity Assay to monitor cytotoxicity in HEK293 cells - 8 hour (AID 1224884); settings: CellTox Green fluorescence; series mostly up to 76.8 µM; also: nearly all actives have a fitted effect of over 35% in size
Outline: (§5)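 Nonlytic real-time cytotoxicity: HEK293 + CellTox Green reagent plated, 5 h preincubation, pintool compound addition (23 nL in DMSO), 37 C for 40 h, fluorescence measured at successive time points.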

[8] = qHTS RealTime-Glo MT Cell Viability Assay in HepG2 cells - 16 hour (AID 1224885); settings: RealTime-Glo luminescence; series mostly up to 76.8 µM; also: nearly all actives have a fitted effect of over 50% in size
Outline: as §3

[9] = qHTS RealTime-Glo MT Cell Viability Assay in HEK293 cells - 8 hour (AID 1224887); settings: RealTime-Glo luminescence; series mostly up to 76.8 µM; also: top concentration of the series differs between compounds; nearly all actives have a fitted effect of over 50% in size
Outline: as §2

[10] = qHTS RealTime-Glo MT Cell Viability Assay in HepG2 cells - 0 hour (AID 1224889); settings: RealTime-Glo luminescence; series mostly up to 76.8 µM; also: nearly all actives have a fitted effect of over 50% in size
Outline: as §3

[11] = A CellTox Green Cytotoxicity Assay to monitor cytotoxicity in HepG2 cells - 8 hour (AID 1224890); settings: CellTox Green fluorescence; series mostly up to 76.8 µM; also: nearly all actives have a fitted effect of over 45% in size
Outline: as §4

[12] = qHTS assay to identify small molecule antagonists of the estrogen receptor alpha (ER-alpha) signaling pathway using the BG1 cell line in the presence of 0.1 nM 17-beta-estradiol - cell viability counter screen (AID 1259241); settings: VM7Luc4E2 (BG1) viability, CellTiter-Fluor protease, 22 h, 0.1 nM estradiol agonist added; series mostly up to 92.4 µM; also: nearly all actives have a fitted effect of over 40% in size
Outline: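 Viability in VM7Luc4E2 cells after 22 hr compound exposure under 0.1 nM 17beta-estradiol stimulation, by CellTiter-Fluor.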

[13] = A CellTox Green Cytotoxicity Assay to monitor cytotoxicity in HepG2 cells - 16 hour (AID 1224876); settings: CellTox Green fluorescence; series mostly up to 76.8 µM; also: nearly all actives have a fitted effect of over 45% in size
Outline: as §4

[14] = A CellTox Green Cytotoxicity Assay to monitor cytotoxicity in HepG2 cells - 24 hour (AID 1224878); settings: CellTox Green fluorescence; series mostly up to 76.8 µM; also: nearly all actives have a fitted effect of over 45% in size; also: potency is read from the fitted curve at half-maximal effect
Outline: as §4

[15] = A CellTox Green Cytotoxicity Assay to monitor cytotoxicity in HepG2 cells - 40 hour (AID 1224879); settings: CellTox Green fluorescence; series mostly up to 76.8 µM; also: nearly all actives have a fitted effect of over 40% in size; also: potency is read from the fitted curve at half-maximal effect
Outline: as §4

[16] = A CellTox Green Cytotoxicity Assay to monitor cytotoxicity in HEK293 cells - 32 hour (AID 1224881); settings: CellTox Green fluorescence; series mostly up to 76.8 µM; also: nearly all actives have a fitted effect of over 40% in size
Outline: as §5

[17] = A CellTox Green Cytotoxicity Assay to monitor cytotoxicity in HepG2 cells - 32 hour (AID 1224883); settings: CellTox Green fluorescence; series mostly up to 76.8 µM; also: nearly all actives have a fitted effect of over 50% in size; also: potency is read from the fitted curve at half-maximal effect
Outline: as §4

[18] = qHTS RealTime-Glo MT Cell Viability Assay in HEK293 cells - 24 hour (AID 1224886); settings: RealTime-Glo luminescence; series mostly up to 76.8 µM
Outline: as §1

[19] = A CellTox Green Cytotoxicity Assay to monitor cytotoxicity in HEK293 cells - 16 hour (AID 1224888); settings: CellTox Green fluorescence; series mostly up to 76.8 µM; also: nearly all actives have a fitted effect of over 35% in size
Outline: as §5

[20] = A CellTox Green Cytotoxicity Assay to monitor cytotoxicity in HEK293 cells - 24 hour (AID 1224875); settings: CellTox Green fluorescence; series mostly up to 76.8 µM; also: nearly all actives have a fitted effect of over 45% in size
Outline: as §5
% is scaled to controls: 0 for no effect and ±100 for the full control effect.

O=C(c1ccc(O)c(O)c1)c1ccc(O)cc1O
active: Potency [3] 24.5 µM
inactive: Potency [1] | Potency [2] | Potency [4] | Potency [5] | Potency [6] | Potency [7] | Potency [8] | Potency [9] | Potency [10] | Potency [11] | Potency [12]

CCC(CC)(CC(=O)Nc1cccc(/C=C/c2nc(C3CCC3)cs2)c1)C(=O)O
inactive: Potency [1] | Potency [2] | max response [3] -19.8% | Potency [13] | Potency [4] | Potency [14] | Potency [15] | Potency [16] | Potency [6] | Potency [17] | Potency [7] | Potency [8] | Potency [18] | Potency [9] | Potency [19] | Potency [10] | Potency [11]

C=C(C)C(=O)OCCCCCCCCCC
inactive: Potency [1] | Potency [2] | max response [3] 14.3% | Potency [13] | Potency [4] | Potency [14] | Potency [15] | Potency [6] | Potency [17] | Potency [7] | Potency [8] | Potency [18] | Potency [9] | Potency [10] | Potency [11]

CCCCCCCCCCOC(=O)c1ccccc1C(=O)OCCCCCCCC
inactive: Potency [1] | Potency [2] | Potency [20] | Potency [13] | Potency [4] | Potency [14] | Potency [15] | Potency [5] | Potency [16] | Potency [6] | Potency [17] | Potency [7] | Potency [8] | Potency [18] | Potency [9] | Potency [19] | Potency [10] | Potency [11] | Potency [12]

CC(=O)Oc1cc2c(s1)CCN(C(C(=O)C1CC1)c1ccccc1F)C2 (stereo not drawn)
inactive: Potency [1] | Potency [2] | max response [3] -4.77% | Potency [13] | Potency [4] | Potency [14] | Potency [15] | Potency [5] | Potency [16] | Potency [6] | Potency [17] | Potency [7] | Potency [8] | Potency [18] | Potency [9] | Potency [19] | Potency [10] | Potency [11] | Potency [12]

Clc1ccnc(Cl)n1
inactive: Potency [1] | Potency [2] | Potency [20] | Potency [13] | Potency [4] | Potency [14] | Potency [15] | Potency [5] | Potency [16] | Potency [6] | Potency [17] | Potency [7] | Potency [8] | Potency [18] | Potency [9] | Potency [10] | Potency [11] | Potency [12]

CC(C(=O)O)c1ccc2c(c1)[nH]c1ccc(Cl)cc12 (stereo not drawn)
inactive: Potency [1] | Potency [2] | max response [3] 1.73% | Potency [13] | Potency [4] | Potency [14] | Potency [15] | Potency [16] | Potency [6] | Potency [17] | Potency [7] | Potency [8] | Potency [9] | Potency [19] | Potency [10] | Potency [11] | Potency [12]

Sc1nc2ccccc2s1
inactive: Potency [1] | Potency [2] | max response [3] 15.8% | Potency [13] | Potency [4] | Potency [5] | Potency [6] | Potency [7] | Potency [8] | Potency [18] | Potency [9] | Potency [10] | Potency [11] | Potency [12]

O=S(=O)(O)c1ccc(Nc2nc(Nc3ccc(/C=C/c4ccc(Nc5nc(Nc6ccc(S(=O)(=O)O)cc6)nc(N(CCO)CCO)n5)cc4S(=O)(=O)O)c(S(=O)(=O)O)c3)nc(N(CCO)CCO)n2)cc1
inactive: Potency [1] | Potency [2] | Potency [20] | Potency [13] | Potency [4] | Potency [14] | Potency [15] | Potency [5] | Potency [16] | Potency [6] | Potency [17] | Potency [7] | Potency [8] | Potency [18] | Potency [9] | Potency [19] | Potency [11]

CCCCC(CC)COC(=O)CCCCC(=O)OCc1ccccc1 (stereo not drawn)
inactive: Potency [1] | Potency [2] | max response [3] -2.79% | Potency [13] | Potency [14] | Potency [15] | Potency [16] | Potency [6] | Potency [17] | Potency [7] | Potency [8] | Potency [18] | Potency [9] | Potency [19] | Potency [10] | Potency [11] | Potency [12]

CC(C)CCOC(=O)/C=C/c1ccccc1
inactive: Potency [1] | Potency [2] | Potency [20] | Potency [13] | Potency [4] | Potency [14] | Potency [15] | Potency [5] | Potency [16] | Potency [6] | Potency [17] | Potency [7] | Potency [8] | Potency [18] | Potency [9] | Potency [19] | Potency [11] | Potency [12]

CCCC[P+](C)(CCCC)CCCC
inactive: Potency [1] | Potency [2] | Potency [20] | Potency [13] | Potency [4] | Potency [14] | Potency [15] | Potency [5] | Potency [16] | Potency [6] | Potency [17] | Potency [7] | Potency [8] | Potency [9] | Potency [10] | Potency [11] | Potency [12]

Fc1ccc(C(c2ccc(F)cc2)N2CCNCC2)cc1
inactive: Potency [1] | Potency [2] | Potency [20] | Potency [6] | Potency [7] | Potency [8] | Potency [18] | Potency [9] | Potency [19] | Potency [10] | Potency [11] | Potency [12]

CC1=Nc2ccccc2C1(C)C
active: Potency [14] 49 µM | Potency [15] 38.9 µM | Potency [17] 43.7 µM
inactive: Potency [1] | Potency [2] | Potency [20] | Potency [4] | Potency [5] | Potency [7] | Potency [8] | Potency [18] | Potency [9] | Potency [19] | Potency [12]

CCCCCCOC(=O)C(C)CC (stereo not drawn)
inactive: Potency [1] | max response [3] -1.46% | Potency [20] | Potency [13] | Potency [4] | Potency [14] | Potency [15] | Potency [5] | Potency [16] | Potency [6] | Potency [17] | Potency [7] | Potency [8] | Potency [18] | Potency [9] | Potency [19] | Potency [10] | Potency [11] | Potency [12]

CCc1ccc(Br)cc1
inactive: Potency [1] | Potency [2] | Potency [20] | Potency [13] | Potency [4] | Potency [14] | Potency [15] | Potency [5] | Potency [6] | Potency [17] | Potency [7] | Potency [8] | Potency [18] | Potency [9] | Potency [19] | Potency [10] | Potency [11] | Potency [12]

Source: PubChem BioAssay (Tox21)
